The record followed here is PubChem BioAssay (NCATS).

Records with an inconclusive call do not appear. Where a call stands in place of a potency, no number is given. A number with no mark means an inactive call. The source made the active and inactive calls. The call rests on the fitted dose curve; in most records, active means well fitted inhibition curve with a large enough effect; inconclusive means small, poorly fitted or top-dose-only effect; inactive means no such curve, though single readings can be large or run the other way.
Potency means the concentration at half of the fitted maximal effect.

This experiment can be described thus: BET inhibitor-based combinations targeting novel dependencies in MECOM-rearranged (r) AML: UCSD-AML1 cell line (AID 2202235). Further: nearly all actives have a fitted effect of over 40% in size. The following applies: UCSD-AML1 AML cells viability, CellTiter-Glo, 48 h; series mostly up to 46 µM. An excerpt:
Ecotropic viral insertion site 1 (EVI1) is located on chromosome 3q26.2 as part of the MECOM (MDS and EVI1 complex) locus. Under normal hematopoiesis, EVI1 is a regulator of hematopoietic stem cell maintenance and self-renewal and EVI1 levels decrease as the cells differentiate. In approximately 5-10% of de novo acute myeloid leukemia (AML) EVI1 is aberrantly expressed, including Chromosomal inv(3)(q21;q26.2) or t(3;3)(q21;q26.2) alterations (MECOM-r) that account for about 50% of AML with EVI1 overexpression 31. AMLs with high levels of EVI1 have a poor prognosis and an overall survival time averaging between 10-14 months. EVI1 overexpression confers resistance in leukemia cells, highlighting the need to develop new targeted therapies for EVI1 overexpressing AMLs. Here, we performed an unbiased chemical drug screening by evaluating the single agent activity of a collection of 2,480 oncology-focused, approved and investigational drugs (NCATS Mechanism Interrogation Plates, MIPE v5.0) against a panel of seven AML cell lines. These included four MECOM-r cell-lines (AML-191, AML-194, UCSD-AML1 and HNT-34) and three non-MECOM-r AMLs (MV4-11, OCI-AML3 and SET-2). Exploiting the mechanistic redundancy built in the library, we identified target-level sensitivities in MECOM-r AML cells and relative activity as compared to other AML subtypes.
A collection of 2480 mechanistically annotated dugs (MIPE v5.0) was used to screen four 3q26.2 rearranged AML cell lines and three non-3q26.2 rearranged AML cell lines. This library purposely exploits redundancy by including multiple inhibitors of key onco-targets, while simultaneously encompassing mechanistic diversity, targeting more than 800 distinct mechanisms of action. Briefly, cells were seeded in 5 uL of growth media using a Multidrop Combi dispenser into 1536 well white polystyrene tissue culture treated plates (Corning) at a density of 500cells/well. For each cell-line, for each of the 2480 drugs in MIPE v5.0 library, an 11-point dose curve was generated via a 1536 pin-tool. Plates were incubated for 48 hr at standard incubator conditions, covered by a stainless steel gasketed lid to prevent evaporation. Cell viability was determined by luminescence based, Cell Titer Glo assay (Promega). In detail, 3 uL of Cell Titer Glo were added to each well and plates were incubated at room temperature for 15 min with a stainless-steel lid in place. Luminescence readings were taken using a Viewlux (PerkinElmer) with a 2 s exposure time per plate. Compound dose-response curves were normalized to DMSO and empty well controls on each plate. Quantitative drug activity data from dose-response curves was determined utilizing area Under the Curve (AUC) and Z-transformed AUC (Z-AUC, a mean-centering transformation applied to each individual cell-line screened).
For orientation: Cellular ATP, detected with luciferase, serves as a proxy for viable cell number.
For the molecule `N#Cc1ccc(C2CCCc3cncn32)cc1` (stereo not given), the Potency result is “inactive”.
Regarding `Cc1ncc(NC(=O)c2ccc(CN3CCN(C)CC3)c(C(F)(F)F)c2)cc1Nc1nccc(-c2cccnc2)n1`, the Potency result is “inactive”.
On the same count and under the same terms, to `CCCOc1ccc2nc(NC(=O)OC)[nH]c2c1` belongs 263 nM (active); to `COC(=O)C1=C(C)NC(C)=C(C(=O)OCCCN2CCC(c3ccccc3)(c3ccccc3)CC2)C1c1cccc([N+](=O)[O-])c1` (stereo not given), 14800 nM (active); to `CC(=O)c1cnc2ccc(-c3cc(Cl)c(O)c(Cl)c3)nc2c1NC1CCC(CN(C)C)CC1` (stereo not given), 27 nM (active).
In the case of `O=NN(CCCl)C(=O)NCCCl`, the Potency result was “inactive”.
For the molecule `CCC[C@H](N[C@H]1CCc2cc(F)cc(F)c2C1)C(=O)Nc1cn(C(C)(C)CNCC(C)(C)C)cn1`, the Potency entry was “inactive”.
Turning to `CCn1nc(C2CCN(C(=O)CCO)CC2)nc1-c1cnc(N)c(-c2nnc(C(C)(C)C)o2)n1`, the Potency is 5900 nM (active).
The same measure, in the same setting: to `COc1cc2c(N3CCN(C(=O)Nc4ccc(OC(C)C)cc4)CC3)ncnc2cc1OCCCN1CCCCC1` belongs 16600 nM (active); to `COc1ccc(-c2coc3cc(O)cc(O)c3c2=O)cc1`, “inactive”; to `COc1cc(F)c(F)c(Nc2ccc(I)cc2F)c1NS(=O)(=O)C1(C[C@H](O)CO)CC1`, 662 nM (active).
Regarding `CC(C)N(CCCNC(=O)Nc1ccc(C(C)(C)C)cc1)C[C@H]1O[C@@H](n2ccc3c(N)ncnc32)[C@H](O)[C@@H]1O`, the Potency entry is “inactive”.
Consider `CCN1CCN(CC(=O)Nc2ccc(-c3cccc4c(=O)cc(N5CCOCC5)oc34)c3sc4ccccc4c23)CC1`, for which the Potency was 2570 nM (active).
Regarding `NC(=O)C1CCCc2c1[nH]c1ccc(Cl)cc21` (stereo not given), the Potency result was “inactive”.
On the same count and under the same terms, to `CCOc1cc2ncc(C#N)c(Nc3ccc(OCc4ccccn4)c(Cl)c3)c2cc1NC(=O)/C=C/CN(C)C` belongs 3720 nM (active); to `CC(=O)Nc1nc(C)c(-c2ccc(Cl)c(S(=O)(=O)NCCO)c2)s1`, 3720 nM (active).
Take `CC(C)C[C@H](NC(=O)[C@H](Cc1ccccc1)NC(=O)c1cnccn1)B(O)O`: the Potency was 18.6 nM (active).
As to `CCN(CCO)CCCC(C)Nc1ccnc2cc(Cl)ccc12` (stereo not given), the viability (% of control) is 97.7% [at 5.12 µM].
For the molecule `N=c1ccn2c(n1)O[C@H]1[C@@H](O)[C@@H](CO)O[C@H]12`, the Potency was 83.3 nM (active).
On to `O=C1Nc2ccc(I)cc2/C1=C/c1cc(Br)c(O)c(Br)c1`, for which the Potency entry is “inactive”.
Consider `C[C@@H]1CCN(C(=O)N2CCCC2)C[C@@H]1N(C)c1ncnc2[nH]ccc12`, for which the Potency is 934 nM (active).
Turning to `CC(C)C[C@H](NC(=O)[C@@H](O)[C@H](N)Cc1ccccc1)C(=O)O`, the Potency entry is “inactive”.
Turning to `Cc1csc(NC(=O)c2sc3nc4c(c(C(F)(F)F)c3c2N)CCC4)n1`, the Potency entry was “inactive”.
As for `CC(C)c1c2cc(-c3ccnc(NC4CCC(NC5CCOCC5)CC4)n3)ccc2nn1C` (stereo not given), the Potency was 118 nM (active).
In the case of `CC(=O)O[C@H]1C[C@@H]2CC[C@H]3[C@H]4C[C@H]([N+]5(C)CCCCC5)[C@@H](OC(C)=O)[C@@]4(C)CC[C@@H]3[C@@]2(C)C[C@H]1[N+]1(C)CCCCC1`, the Potency result was “inactive”.
As for `Cn1cc(-c2ccc3ncc(Cc4ccc5ncccc5c4)n3n2)cn1`, the Potency result was “inactive”.
As for `O=C(O)CCn1c2c(c3ccccc31)C[C@H](NS(=O)(=O)c1ccc(F)cc1)CC2`, the Potency entry is “inactive”.
For the molecule `CNC(=O)Nc1ccc(-c2nc(N3CC4CCC(C3)O4)c3cnn(C4CCC5(CC4)OCCO5)c3n2)cc1`, the Potency was 29.5 nM (active).
Take `CN(CCOc1ccc(CC2SC(=O)NC2=O)cc1)c1ccccn1` (stereo not given): the Potency entry is “inactive”.
In the case of `COc1ncnc(NS(=O)(=O)c2ccc(N)cc2)c1OC`, the Potency entry is “inactive”.
On the same count and under the same terms, to `NC1(c2ccc(-c3nc4ccn5c(=O)[nH]nc5c4cc3-c3ccccc3)cc2)CCC1` belongs 14800 nM (active); to `CS(=O)(=O)N1CCc2c(-c3cnc(N)nc3)nc(N3CCOCC3)nc21`, 662 nM (active).
On to `CC(C)(C)OC(=O)CN(Cc1ccc(Cl)cc1)Cc1ccc([N+](=O)[O-])s1`, for which the Potency entry was “inactive”.
For `CC(C)c1c(C(=O)Nc2ccccc2)c(-c2ccccc2)c(-c2ccc(F)cc2)n1CC[C@@H](O)C[C@@H](O)CC(=O)O`, the Potency was 7230 nM (active).
`CC(C)(F)C[C@H](N[C@@H](c1ccc(-c2ccc(S(C)(=O)=O)cc2)cc1)C(F)(F)F)C(=O)NC1(C#N)CC1`: the Potency entry was “inactive”.
Turning to `Cc1c(-c2ccc(O)cc2)n(Cc2ccc(OCCN3CCCCCC3)cc2)c2ccc(O)cc12`, the Potency result was “inactive”.
For `CCc1c(O)cc(O)c(C(=O)c2ccc(OCCN3CCOCC3)c(OC)c2)c1CC(=O)N(CCOC)CCOC`, the Potency is 263 nM (active).
With `CCC(=O)O[C@]1(C(=O)SCF)[C@H](C)C[C@H]2[C@@H]3C[C@H](F)C4=CC(=O)C=C[C@]4(C)[C@@]3(F)[C@@H](O)C[C@@]21C`, the Potency result is “inactive”.
As to `COc1cc(C(=O)NS(=O)(=O)c2ccccc2C)ccc1Cc1cn(C)c2ccc(NC(=O)OC3CCCC3)cc12`, the Potency entry is “inactive”.
The same measure, in the same setting: to `Cc1ccc(-c2cc(C(F)(F)F)nn2-c2ccc(S(N)(=O)=O)cc2)cc1` belongs “inactive”.
